AMA1 RON2 block: qHTS for Inhibitors of AMA1-RON; Towards Development of Antimalarial Drug Lead: Primary Screen. Plasmodium falciparum AMA1 (3D7) - RON2 peptide interaction. AlphaScreen AMA1-biotinylated RON2 peptide binding. Potency, µM (titrated, usually from 58.2 µM), inactives show at the highest dose activity change, negative = inhibition, most hits filed as inhibitors. 0.2% of 360,000 active. AID 720542, 2013;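 also: 0% = vehicle wells and -100% = peptide control; nearly all actives have a fitted effect of over 45% in size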
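AMA1 (3D7) with his tag at 25 nM final met compounds first, then biotinylated RON2 peptide at 25 nM; detection used donor plus acceptor beads, 10 µg/mL apiece, read by AlphaScreen after 30 min at room temperature.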
SARS PLpro yeast: qHTS of Yeast-based Assay for SARS-CoV PLP | S. cerevisiae expressing SARS-CoV PLpro, growth rescue | Potency, µM (highest dose often 32.9 µM), inactives show at the top dose activity, positive = growth rescue, most hits filed as activators | 0.19% of 330,000 active; calls by dose curve; also: 0% is about no effect; nearly all actives have a fitted effect of over 55% in size
Pf growth 96h: Primary qHTS for delayed death inhibitors of the malarial parasite plastid, 96 hour incubation; P. falciparum luciferase reporter growth, 96 h; AID 504834, 2011; 6.9% of 320,000 active; Potency, µM (highest dose often 28.7 µM), for the others: top-dose activity change, negative = inhibition, most hits filed as inhibitors; also: % is scaled to controls: 0 for no effect and ±100 for the full control effect
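Delayed-death screen, second-generation endpoint: infected erythrocytes, 2% hematocrit, 0.05% parasitemia final; 96 hours at 37 C, 5% CO2; luciferase detection reagent; luminescence decrease equals reduced growth.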
Pf growth 48h: Primary qHTS for delayed death inhibitors of the malarial parasite plastid, 48 hour incubation; P. falciparum luciferase growth in erythrocytes, 48 h; Potency, µM (highest dose often 28.7 µM), for the others: top-dose activity change, negative = inhibition, actives largely listed as inhibitors; 5.9% of 310,000 active; AID 504832, 2011; also: % is scaled to controls: 0 for no effect and ±100 for the full control effect
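Luciferase-expressing P. falciparum in infected erythrocytes (2% hematocrit, 0.1% parasitemia final) in RPMI 1640/0.5% Albumax were exposed to compound for 48 hours at 37 C, 5% CO2; growth read as luminescence.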
NS1 function inh: qHTS Assay for Inhibitors of Influenza NS1 Protein Function | Potency, µM (doses to about 46.1 µM), inactives show at the top dose activity, positive = more growth | 0.4% of 270,000 active | AID 2326, 2010; calls by dose curve; also: actives are rising curves; nearly all actives have a fitted effect of over 50% in size
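Recovery from NS1-induced slow growth read by OD600 in budding yeast switched to galactose assay medium (pH 6.0, -URA) at 1:100 dilution. Compound 23 nl per well; the matching strain lacking NS1 serves as control.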
HCV inh: qHTS Assay for Inhibitors of Hepatitis C Virus (HCV) | Huh7.5.1 HCVcc-Cre infection, luciferase reporter, 44 h | Potency, µM (series often up to 41.8 µM), without a hit: at the highest dose activity change, negative = inhibition, hits mostly inhibitors | 3.4% of 340,000 active; also: % is scaled to controls: 0 for no effect and ±100 for the full control effect
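Luciferase read-out (15 sec integration) after a 15 min room-temperature substrate step quantifies HCVcc-Cre infection. Cells, 1,000 per well, had compound added 4 h post-plating, then virus at ~0.5 moi, and were cultured 44 h.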
The depositor's hits bear a star; u = inconclusive; x = no result given; ! = not confirmed by another sample; [ ] = remark or other dose. An excerpt weighted towards active compounds, which were near 12% of everything screened. Unless noted, calls follow the shape of the dose curve; as a rule, active = well fitted curve in the direction sought with a large enough effect; inconclusive = small, poorly fitted or top-dose-only effect, or another doubt; inactive = no such curve, though single readings can be large; an effect the other way counts as inactive or inconclusive. Potency is read from the fitted curve at half-maximal effect.

SMILES	AMA1 RON2 block	SARS PLpro yeast	Pf growth 96h	Pf growth 48h	NS1 function inh	HCV inh
COc1ccccc1NC(=O)c1ccccc1Nc1ccccc1	-5%	-7%	u	5.2µM*	6%	-33%
COc1ccc(NC(=O)c2cc3c([nH]c4ccccc43)c(C)n2)cc1	126%	2%	9.3µM*	u	-7%	u
COc1cc(-c2nnc(SCc3ccccc3Cl)o2)cc(OC)c1OC	17%	-10%	-7%	u	-46%	u
O=C(c1ccco1)N(CCCN1CCOCC1)c1nc(-c2ccc(Cl)cc2)cs1	1%	u	30%	u	-40%	11µM*
Cc1cc(C(=O)CSc2ccc(Cl)cc2)cc(C)c1OC(=S)N(C)C	-9%	3%	u	x	6%	10µM*
CCOC(=O)/C=C1\SCC(=O)N1CC(=O)NC(C)c1ccc(F)cc1 (stereo not drawn)	8%	-6%	u	-4%	12%	32%
CN(C)/C=C/C(=O)c1ccc([N+](=O)[O-])c(CS(=O)(=O)c2ccc(Cl)cc2)c1	-6%	-2%	-4%	-17%	16%	17%
COc1cc(-c2nnc(SCC3(c4ccc(Br)cc4)OCCO3)o2)cc(OC)c1OC	0%	-3%	13µM*	10µM*	5%	u
CCN1CCN(Cc2c(O)ccc3c2O/C(=C\c2ccc(C)cc2)C3=O)CC1	24%	0%	2.3µM*	5.2µM*	x	-3%
Cc1csc(SCC(=O)Nc2cc([N+](=O)[O-])ccc2F)n1	-10%	-1%	u	u	x	-6%
O=C(COC(=O)COc1ccc(Cl)cc1)NC1CCCC1	11%	1%	10%	5%	x	1%
Cn1c(NCCN2CCCC2)nc2cc(-c3ccsc3)sc2c1=O	4%	x	x	x	x	x
COC(=O)c1ccc(/C=C/C(=O)OCC(=O)Nc2ncc(Cl)cc2Cl)cc1	1%	2%	u	12µM*	x	12%
Cc1cccc2c1NC1(CCCC1)CC2C (stereo not drawn)	-19%	0%	u	-8%	0%	6%
CCc1ccc(OCC(=O)NNC(=O)c2ccc(NC(=O)C3CC3)cc2)cc1	16%	-3%	25%	2%	2%	8%
O=c1c2cc(Cl)ccc2[nH]c(=S)n1Cc1ccco1	17%	-4%	u	9%	4%	u
CCOC(=O)N/N=C(\c1ccccc1)C(O)c1ccccc1 (stereo not drawn)	9%	0%	69%	-8%	6%	-9%
O=C(C(O)c1ccccc1)N1N=C(c2ccccc2)CC1(O)C(F)(F)F (stereo not drawn)	u	-5%	13%	43%	4%	6%
COc1ccc(Cc2c(C3CCCCC3)nc3cc(C)c(Br)c(C)n23)c(C)c1	-13%	x	x	x	x	x
COc1ccc(OC)c(-c2csc(N(Cc3ccco3)C(=O)c3cccs3)n2)c1	u	8%	u	9.3µM*	-9%	13µM*
CCCCOc1c(Cl)cc(CNC(C)(C)CO)cc1OCC	0%	4%	14%	u	-5%	u
CCC1=Nc2cc(C(=O)NCCN3CCOCC3)ccc2Sc2ccc(Br)cc21	-9%	0%	0%	u	-1%	-18%
CCC(=O)NC1=C(Cl)C(=O)C(NC(=O)CC)=C(Cl)C1=O	-7%	-6%	4.7µM*	7.4µM*	2%	u
O=C(Cc1ccc(F)cc1)NC(Cc1c[nH]c2ccccc12)C(=O)O (stereo not drawn)	-11%	0%	4%	0%	u	9%
Cn1nc(C(=O)N2CCN(S(=O)(=O)/C=C/c3ccccc3)CC2)c2ccccc2c1=O	5%	7%	u	u	5%	1%
SMILES	AMA1 RON2 block	SARS PLpro yeast	Pf growth 96h	Pf growth 48h	NS1 function inh	HCV inh
CC(=O)c1ccc(Sc2nnnn2-c2ccccc2)c([N+](=O)[O-])c1	-10%	-66%	0%	-24%	-5%	u
Cc1cc(C)c(C)c(S(=O)(=O)N2CCN(C(=O)c3ccccc3OCc3c(C)noc3C)CC2)c1C	-3%	-2%	13µM*	10µM*	x	u
CCCN(CC(=O)Nc1ccccc1C)C(=O)c1cccc(S(=O)(=O)N2CCc3ccccc3C2)c1	-2%	6%	u	u	5%	22µM*
Cc1cccc(Cn2ncc(Cl)c(Cl)c2=O)c1	3%	-19%	9%	16%	-43%	3.5µM*
O=C(CCl)N1c2ccccc2Sc2ccc3ccccc3c21	-4%	x	x	x	x	x
Cc1ccc(C(=O)NCC(C)(C)O)cc1	-28%	1%	u	u	12%	13%
Cc1ccc(C2(C)NC(=O)N(CC(=O)c3ccc(Cl)s3)C2=O)cc1 (stereo not drawn)	0%	-20%	-5%	-7%	10%	5%
COc1ccc(N(C(=O)CCl)C(C(=O)NCCc2ccccc2)c2cccs2)cc1Cl (stereo not drawn)	-4%	-54%	4.7µM*	9.3µM*	-18%	0.56µM*
CCN1C(=NCC(C)C)N[C@@H](c2ccccc2)[C@H](C(=O)OC)[C@H]1C	x	-2%	u	35%	-4%	x

Source: PubChem BioAssay (National Center for Advancing Translational Sciences (NCATS))
